Laboratory results: PubChem BioAssay (NCATS)
Records with an inconclusive call do not appear. Where a call stands in place of a potency, no number is given. Calls of active or inactive are those of the source. Calls follow the shape of the dose curve; as a rule, active = well fitted inhibition curve with a large enough effect; inconclusive = small, poorly fitted or top-dose-only effect; inactive = flat fitted curve, though single readings scatter.

What was measured:
Experiment in all cases: qHTS profiling for inhibitors of Plasmodium falciparum proliferation (AID 504749); also: nearly all actives have a fitted effect of over 60% in size
Settings in all cases: P. falciparum in erythrocytes, SYBR Green DNA, 72 h; series mostly up to 28.7 µM
[1] = test system: AA1029
Outline: (§1)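 Infected RBCs, 0.3% parasitemia/2.5% Hct final; cpd 72 h, 37 C, 5% CO2; lysis buffer with saponin/triton/SYBR Green I, o/n RT dark; FI 485/535; norm. to artemisinin (0.29 uM) and DMSO.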

[2] = test system: AS120
Outline: as §1

[3] = test system: ATS189
Outline: as §1

[4] = test system: C2A
Outline: as §1

[5] = test system: CP185
Outline: as §1

[6] = test system: CP192
Outline: as §1

[7] = test system: CP194
Outline: as §1

[8] = test system: CP201
Outline: as §1

[9] = test system: CP203
Outline: as §1

[10] = test system: CP211
Outline: as §1

[11] = test system: CP215
Outline: as §1

[12] = test system: CP217
Outline: as §1

[13] = test system: CP237
Outline: as §1

[14] = test system: CP238
Outline: as §1

[15] = test system: CP247
Outline: as §1

[16] = test system: CP250
Outline: as §1

[17] = test system: CP252
Outline: as §1

[18] = test system: CP256
Outline: as §1

[19] = test system: ATS95
Outline: as §1

[20] = test system: CP191
Outline: as §1
Potency is read from the fitted curve at half-maximal effect.

SMILES	Potency [1]	Potency [2]	Potency [3]	Potency [4]	Potency [5]	Potency [6]	Potency [7]	Potency [8]	Potency [9]	Potency [10]	Potency [11]	Potency [12]	Potency [13]	Potency [14]	Potency [15]	Potency [16]	Potency [17]	Potency [18]	Potency [19]	Potency [20]
CC/C=C\C/C=C\C/C=C\CCCCCCCC(=O)O	inactive	inactive	inactive	inactive	inactive	inactive	inactive	inactive	inactive	inactive	inactive	inactive	inactive	inactive	inactive	inactive	inactive	inactive	–	–
Nc1ccc(N=Nc2ccccc2)c(N)n1	inactive	inactive	inactive	–	inactive	inactive	inactive	inactive	inactive	inactive	–	inactive	inactive	inactive	inactive	inactive	inactive	inactive	inactive	–
CC1CC(OC(=O)C(O)c2ccccc2)CC(C)(C)C1 (stereo not drawn)	inactive	inactive	inactive	inactive	inactive	–	inactive	inactive	inactive	inactive	inactive	inactive	inactive	inactive	inactive	inactive	inactive	inactive	inactive	inactive
N=C(N)c1ccc(/C=C/c2ccc(C(=N)N)cc2O)cc1	10 µM (active)	12.6 µM (active)	–	3.98 µM (active)	10 µM (active)	5.36 µM (active)	6.01 µM (active)	12 µM (active)	15.1 µM (active)	–	5.36 µM (active)	11.2 µM (active)	5.01 µM (active)	10 µM (active)	10 µM (active)	11.2 µM (active)	15.8 µM (active)	0.447 µM (active)	10 µM (active)	1.41 µM (active)
CCOC(=O)c1c[nH]c2cc(OCC(C)C)c(OCC(C)C)cc2c1=O	0.0794 µM (active)	0.0447 µM (active)	0.0631 µM (active)	0.199 µM (active)	0.1 µM (active)	–	–	–	–	0.0536 µM (active)	–	0.0708 µM (active)	0.0794 µM (active)	0.126 µM (active)	0.0794 µM (active)	0.0794 µM (active)	0.0891 µM (active)	0.0708 µM (active)	0.0891 µM (active)	0.0501 µM (active)
Cc1ccc(S(=O)(=O)O)cc1C	inactive	inactive	inactive	inactive	inactive	inactive	inactive	inactive	inactive	inactive	inactive	inactive	inactive	inactive	inactive	inactive	inactive	inactive	–	inactive
CC[C@H]1OC(=O)[C@H](C)[C@@H](O[C@H]2C[C@@](C)(OC)[C@@H](O)[C@H](C)O2)[C@H](C)[C@@H](O[C@@H]2O[C@H](C)C[C@H](N(C)C)[C@H]2O)[C@](C)(O)C[C@@H](C)CN(C)[C@H](C)[C@@H](O)[C@]1(C)O	4.47 µM (active)	5.01 µM (active)	12.6 µM (active)	4.47 µM (active)	5.01 µM (active)	–	–	–	–	–	–	5.62 µM (active)	5.01 µM (active)	5.62 µM (active)	–	–	4.47 µM (active)	2.24 µM (active)	7.94 µM (active)	–
Cn1cc(NC(=O)c2cc(NC(=O)c3cc(NC=O)cn3C)cn2C)cc1C(=O)NCCC(=N)N	7.08 µM (active)	7.08 µM (active)	11.2 µM (active)	7.94 µM (active)	11.2 µM (active)	–	–	–	–	–	–	7.08 µM (active)	8.91 µM (active)	11.2 µM (active)	6.31 µM (active)	7.94 µM (active)	8.91 µM (active)	11.2 µM (active)	6.31 µM (active)	10 µM (active)
CCC(=O)c1ccc2c(c1)N(CCCN1CCN(CCO)CC1)c1ccccc1S2	12.6 µM (active)	12.6 µM (active)	12.6 µM (active)	–	–	–	–	15.1 µM (active)	15.1 µM (active)	13.5 µM (active)	–	8.91 µM (active)	7.94 µM (active)	–	–	8.91 µM (active)	11.2 µM (active)	7.08 µM (active)	–	5.62 µM (active)
CSCCC(N)C(=O)O (stereo not drawn)	inactive	inactive	inactive	inactive	inactive	inactive	–	–	–	–	–	inactive	inactive	inactive	inactive	inactive	inactive	inactive	inactive	inactive
C#C[C@]1(O)CC[C@@H]2[C@H]3CCC4=CC(=O)CC[C@H]4[C@H]3C(=C)C[C@@]21CC	inactive	inactive	inactive	inactive	inactive	0.379 µM (active)	0.536 µM (active)	0.478 µM (active)	–	0.478 µM (active)	0.478 µM (active)	–	–	inactive	–	inactive	inactive	–	inactive	–
COC(=O)[C@@H](N)CS	inactive	inactive	inactive	inactive	inactive	inactive	inactive	inactive	inactive	inactive	–	inactive	inactive	inactive	inactive	inactive	inactive	inactive	–	inactive
CCN(CC)CCCC(C)Nc1cc(/C=C/c2ccccc2Cl)nc2cc(Cl)ccc12 (stereo not drawn)	2.24 µM (active)	2 µM (active)	3.55 µM (active)	1.12 µM (active)	2.82 µM (active)	–	12 µM (active)	4.78 µM (active)	–	15.1 µM (active)	13.5 µM (active)	3.16 µM (active)	1.78 µM (active)	4.47 µM (active)	3.55 µM (active)	1.26 µM (active)	–	3.55 µM (active)	2.51 µM (active)	1.26 µM (active)
O=P(O)(O)CP(=O)(O)O	inactive	inactive	inactive	inactive	–	inactive	inactive	inactive	inactive	inactive	inactive	inactive	inactive	inactive	inactive	inactive	inactive	inactive	inactive	–
CSc1nc2cc(Oc3cccc(Cl)c3Cl)c(Cl)cc2[nH]1	11.2 µM (active)	11.2 µM (active)	6.31 µM (active)	–	11.2 µM (active)	–	13.5 µM (active)	10.7 µM (active)	–	10.7 µM (active)	9.53 µM (active)	3.98 µM (active)	11.2 µM (active)	8.91 µM (active)	3.16 µM (active)	2.24 µM (active)	3.16 µM (active)	1.78 µM (active)	8.91 µM (active)	3.98 µM (active)
O=C(O)CCC/C=C\C[C@@H]1[C@@H](/C=C/[C@@H](O)COc2cccc(C(F)(F)F)c2)[C@H](O)C[C@@H]1O	inactive	inactive	inactive	inactive	inactive	–	inactive	inactive	inactive	inactive	inactive	inactive	inactive	inactive	inactive	inactive	inactive	inactive	inactive	inactive
CCCCCCCCCC(=O)NO	inactive	inactive	inactive	inactive	inactive	inactive	inactive	inactive	inactive	inactive	inactive	inactive	inactive	inactive	inactive	inactive	inactive	inactive	inactive	–
CN(C)CCOc1ccc(/C(=C(/CCCl)c2ccccc2)c2ccccc2)cc1	inactive	inactive	inactive	inactive	inactive	inactive	inactive	inactive	inactive	inactive	inactive	inactive	inactive	inactive	inactive	inactive	inactive	inactive	–	inactive
CCN(CC)CCOC(=O)c1cccnc1	inactive	inactive	inactive	inactive	inactive	inactive	inactive	–	–	inactive	inactive	inactive	–	–	–	–	inactive	inactive	–	–
O=P(O)(O)OC[C@H]1O[C@](O)(COP(=O)(O)O)[C@@H](O)[C@@H]1O	inactive	inactive	inactive	inactive	inactive	inactive	–	inactive	inactive	inactive	inactive	inactive	inactive	inactive	inactive	inactive	inactive	inactive	inactive	inactive
COc1cc(NCCCC(C)N)c2ncccc2c1 (stereo not drawn)	12.6 µM (active)	3.16 µM (active)	11.2 µM (active)	10 µM (active)	11.2 µM (active)	–	7.57 µM (active)	–	7.57 µM (active)	–	8.49 µM (active)	11.2 µM (active)	7.08 µM (active)	11.2 µM (active)	4.47 µM (active)	5.62 µM (active)	11.2 µM (active)	4.47 µM (active)	11.2 µM (active)	5.01 µM (active)
C/C=C/C=C/C(=O)O	inactive	inactive	inactive	inactive	inactive	inactive	–	inactive	inactive	inactive	–	inactive	inactive	inactive	inactive	inactive	inactive	inactive	–	inactive
c1ccc2c(c1)Sc1ccccc1N2CCN1CCCC1	7.94 µM (active)	7.08 µM (active)	8.91 µM (active)	–	10 µM (active)	–	13.5 µM (active)	13.5 µM (active)	–	13.5 µM (active)	12 µM (active)	7.08 µM (active)	5.01 µM (active)	11.2 µM (active)	7.08 µM (active)	11.2 µM (active)	11.2 µM (active)	10 µM (active)	8.91 µM (active)	–
Cc1cc(-c2ccc(N=Nc3c(S(=O)(=O)O)cc4cc(S(=O)(=O)O)cc(N)c4c3O)c(C)c2)ccc1N=Nc1c(S(=O)(=O)O)cc2cc(S(=O)(=O)O)cc(N)c2c1O	inactive	14.1 µM (active)	–	inactive	–	inactive	–	inactive	inactive	inactive	inactive	–	–	–	–	–	inactive	inactive	inactive	inactive
CC(=O)[O][Al][O]C(C)=O	inactive	inactive	inactive	inactive	inactive	–	inactive	inactive	–	–	inactive	inactive	inactive	inactive	inactive	inactive	inactive	inactive	inactive	inactive
O=C1NCCN1c1ncc([N+](=O)[O-])s1	inactive	inactive	inactive	inactive	inactive	inactive	inactive	–	inactive	inactive	inactive	inactive	inactive	inactive	inactive	inactive	inactive	inactive	inactive	inactive
